The source of these data is the supplement of paper PMC5662767.

The assay deals with Drosophila S2 cl14 SmoIP sensor cells. Nature of the assay: normalized SmoIP GFP fluorescence (untreated unstimulated = 0%, untreated Hh-stimulated = 100%); higher = more Smo activation sensor fluorescence. Particulars: compound concentration: 2 uM, 24 h.
[1] abbreviates: stimulation: mock conditioned medium (-Hh).
[2] abbreviates: stimulation: Hh conditioned medium (+Hh).

Structures can show the parent of a compound that is named as a salt.
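Also: flow cytometry read-out as median GFP intensity of gated cells, compounds added 30 min before Hh-conditioned or mock medium, mock-treated cells serving as unstimulated baseline.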

Take `CCc1c(C(=O)C(N)=O)c2c(OCC(=O)O)cccc2n1Cc1ccccc1`: the “normalized SmoIP GFP fluorescence” value under setting [1] was found to be 4.26%.

As for `Cc1cccc(C)c1NC(=O)CN1CCCC1=O` [Nefiracetam(Translon)], the “normalized SmoIP GFP fluorescence” value was 138% under setting [2] and -10.8% under setting [1].

Turning to `CN1c2ccccc2C(NCCCCCCC(=O)O)c2ccc(Cl)cc2S1(=O)=O` (stereo not drawn) [Tianeptine-sodium-salt], the “normalized SmoIP GFP fluorescence” value under setting [2] came out at 110% and the “normalized SmoIP GFP fluorescence” value under setting [1] was determined as 0.274%.

Turning to `CN1CCCCC1Cn1cc(C(=O)c2cc([N+](=O)[O-])ccc2I)c2ccccc21` (stereo not drawn), the “normalized SmoIP GFP fluorescence” value under setting [1] was determined as 32.3%.

For the molecule `N#CC(C#N)=Cc1ccc(O)c(O)c1` [ag-18-tyrphostin-23], the “normalized SmoIP GFP fluorescence” value by setting is: under setting [2], 147%; under setting [1], -12%.

For `C#C[C@]1(O)C=C[C@H]2[C@@H]3CCC4=CC(=O)CC[C@@H]4[C@H]3CC[C@@]21CC` [Gestodene], the “normalized SmoIP GFP fluorescence” value under setting [1] was found to be 5.45%.

In the case of `CCCN1CCOC2c3cc(O)ccc3OCC21` (stereo not drawn), the “normalized SmoIP GFP fluorescence” value was 113% under setting [2] and -13.6% under setting [1].

Turning to `CC(C)(C)c1cc(C=C(C#N)C#N)cc(Br)c1O` [ag-1024-tyrphostin], the “normalized SmoIP GFP fluorescence” value under setting [1] stood at 14.2%.

Regarding `COC[C@H]1OC(=O)c2coc3c2[C@@]1(C)C1=C(C3=O)[C@@H]2CCC(=O)[C@@]2(C)C[C@H]1OC(C)=O` [wortmannin], the “normalized SmoIP GFP fluorescence” value was determined as 73.6% under setting [2] and 9.08% under setting [1].

For the molecule `Cn1cc(C2=C(c3cn(C4CCN(Cc5ccccn5)CC4)c4ccccc34)C(=O)NC2=O)c2ccccc21` [Enzastaurin], the “normalized SmoIP GFP fluorescence” value runs as follows: under setting [2], 135%; under setting [1], 38.2%.

In the case of `Cc1cc(SCc2sc(-c3ccc(C(F)(F)F)c(F)c3)nc2C)ccc1OCC(=O)O`, the “normalized SmoIP GFP fluorescence” value was 106% under setting [2] and -1.74% under setting [1].

Consider `Cc1cccc(C(C)c2c[nH]cn2)c1C` (stereo not drawn) [medetomidine-hcl], for which the “normalized SmoIP GFP fluorescence” value under setting [2] was 108% and the “normalized SmoIP GFP fluorescence” value under setting [1] was -1.63%.

As to `CCN1CCN(C(=O)Cc2ccc(Nc3ncc(F)c(Nc4ccc(C(=O)Nc5ccccc5Cl)cc4)n3)cc2)CC1` [Aurora-A-Inhibitor-I], the “normalized SmoIP GFP fluorescence” value by setting is: under setting [2], 151%; under setting [1], 2.11%.

As to `C[C@]12CC[C@H](O)CC1=CC[C@@H]1[C@@H]2CC[C@]2(C)C(=O)CC[C@@H]12` [Dehydroepiandrosterone(DHEA)], the “normalized SmoIP GFP fluorescence” value is 134% under setting [2] and -12.4% under setting [1].

On to `CN1CCC(c2c[nH]c3ccc(O)cc23)CC1`, for which the “normalized SmoIP GFP fluorescence” value under setting [2] worked out at 111% and the “normalized SmoIP GFP fluorescence” value under setting [1] is -2.82%.

Turning to `COc1ccc(C(CN(C)C)C2(O)CCCCC2)cc1` (stereo not drawn) [Venlafaxine-hydrochloride], the “normalized SmoIP GFP fluorescence” value under setting [1] is -2.42%.

For `Cc1cccc([C@H](C)c2c[nH]cn2)c1C` [dexmedetomidine], the “normalized SmoIP GFP fluorescence” value reads like this: under setting [2], 108%; under setting [1], -2.59%.

In the case of `C[C@]12CCC(=O)C(O)=C1CC[C@@H]1[C@@H]2CC[C@]2(C)C(=O)CC[C@@H]12` [Formestane], the “normalized SmoIP GFP fluorescence” value under setting [2] is 93.9% and the “normalized SmoIP GFP fluorescence” value under setting [1] was -2.2%.

For the molecule `O=C(O)CNC(=O)c1c(O)c2ccccc2n(Cc2ccccc2)c1=O`, the “normalized SmoIP GFP fluorescence” value under setting [2] worked out at 109% and the “normalized SmoIP GFP fluorescence” value under setting [1] is -2.82%.

In the case of `Cc1sc2c(c1C)C(c1ccc(Cl)cc1)=N[C@@H](CC(=O)Nc1ccc(O)cc1)c1nnc(C)n1-2`, the “normalized SmoIP GFP fluorescence” value is, setting by setting: under setting [2], 102%; under setting [1], -1.34%.

With `N[C@@H]1C[C@H]1c1ccccc1` [tranylcypromine-2-pcpa-hcl], the “normalized SmoIP GFP fluorescence” value is 109% under setting [2] and -1.34% under setting [1].

With `CCN(C)C(=O)Oc1cccc([C@H](C)N(C)C)c1` [rivastigmine-tartrate-exelon], the “normalized SmoIP GFP fluorescence” value under setting [2] worked out at 95.8% and the “normalized SmoIP GFP fluorescence” value under setting [1] is -3.05%.

Regarding `C[C@](O)(COc1ccc(C#N)cc1)C(=O)Nc1ccc(C#N)c(C(F)(F)F)c1` [Ostarine], the “normalized SmoIP GFP fluorescence” value is 119% under setting [2] and 2.97% under setting [1].

`C=C1C[C@@H]2[C@H](CC[C@]3(C)C(=O)CC[C@@H]23)[C@@]2(C)C=CC(=O)C=C12` [Exemestane]: the “normalized SmoIP GFP fluorescence” value was 115% under setting [2] and -5.01% under setting [1].

On to `O=C(O[C@H]1C[N+]2(CCCOc3ccccc3)CCC1CC2)C(O)(c1cccs1)c1cccs1` [aclidinium-bromide], for which the “normalized SmoIP GFP fluorescence” value was 97.3% under setting [2] and -4.58% under setting [1].

`CCCN1C[C@H](CSC)C[C@@H]2c3cccc4[nH]cc(c34)C[C@H]21` [Pergolide-mesylate]: the “normalized SmoIP GFP fluorescence” value is, setting by setting: under setting [2], 119%; under setting [1], -0.889%.

Consider `C[C@H]1CNCCc2ccc(Cl)cc21` [lorcaserin-hcl], for which the “normalized SmoIP GFP fluorescence” value is, setting by setting: under setting [2], 99.3%; under setting [1], -2.48%.

As for `CCN(CC)C(=O)c1ccc(C2=CC3(CCNCC3)Oc3cccc(O)c32)cc1`, the “normalized SmoIP GFP fluorescence” value reads like this: under setting [2], 99.7%; under setting [1], 2.11%.

With `[O-][n+]1ccccc1[S-].[O-][n+]1ccccc1[S-].[Zn+2]` [zinc-pyrithione], the “normalized SmoIP GFP fluorescence” value was found to be 131% under setting [2] and 2.35% under setting [1].

For `Fc1cc(F)c2c(c1)[C@H]1C=CC[C@H]1C(c1cccnc1)N2` (stereo partly drawn) [golgicide-a], the “normalized SmoIP GFP fluorescence” value is 101% under setting [2] and -5.15% under setting [1].

For the molecule `Cc1cccc(Cc2c[nH]cn2)c1C` [detomidine-hcl], the “normalized SmoIP GFP fluorescence” value by setting is: under setting [2], 139%; under setting [1], -8.77%.

For `COc1ccc(C(=O)N2CCCC2=O)cc1` [Aniracetam], the “normalized SmoIP GFP fluorescence” value reads like this: under setting [2], 104%; under setting [1], -0.588%.

Take `C=CC[C@]1(O)CC[C@H]2[C@@H]3CCC4=CC(=O)CCC4=C3C=C[C@@]21C` [altrenogest]: the “normalized SmoIP GFP fluorescence” value is, setting by setting: under setting [2], 109%; under setting [1], -1.23%.

In the case of `C[C@H]1CCC/C=C/[C@@H]2C[C@H](O)C[C@H]2[C@H](O)/C=C/C(=O)O1` [brefeldin-a], the “normalized SmoIP GFP fluorescence” value was 101% under setting [2] and -4.58% under setting [1].
